Values without a mark were called inactive. Records with an inconclusive call do not appear. Entries that show only a call come without a potency. Calls of active or inactive are those of the source. Unless noted, the call rests on the fitted dose curve.
How the values were obtained:
[1] = Nuclear factor erythroid 2-related factor 2/antioxidant responsive element (Nrf2/ARE) small molecule agonists: qHTS cell viability counter screen in human keratinocytes (AID 1919968; active means well fitted curve in the direction sought with a large enough effect in the repeat runs; an effect the other way counts as inactive or inconclusive; further: nearly all actives have a fitted effect of over 55% in size)
How it was run: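 Cytotoxicity was multiplexed with the Nrf2/ARE luciferase assay in the same wells. Stably transfected HaCaT keratinocytes were treated with test compounds for 23 h at 37 C. Cell viability was then measured by CellTiter-Fluor fluorescence.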

[2] = target: Gonadotropin-releasing hormone receptor (Homo sapiens) (UniProt P30968); test: Human gonadotropin-releasing hormone receptor (GnRHR) small molecule agonists, calcium flux assay in GnRHR-HEK293 cells (AID 1920063); further: nearly all actives have a fitted effect of over 35% in size
How it was run: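 Agonist activity was measured as intracellular calcium flux in HEK293 cells engineered to stably express human GnRHR. After dye loading for 1 hour at 37 C, compounds in DMSO were added and fluorescence was followed for 3 minutes.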

[3] = target: KiSS-1 receptor (Homo sapiens) (UniProt Q969F8); test: Human kisspeptin (KISS1R) small molecule agonists, calcium flux assay in KISS1R-HEK293 cells (AID 1920064; active means well fitted curve in the direction sought with a large enough effect in the repeat runs; an effect the other way counts as inactive or inconclusive)
How it was run: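 Agonist activity is monitored as intracellular calcium rise in engineered HEK293 cells carrying human KISS1R. Cells are dye-loaded for 1 h at 37 C before compound addition, and fluorescence is recorded for 3 min.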

[4] = p53 small molecule agonists, cell-based qHTS assay with human liver microsomes (AID 1963577)
How it was run: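 p53RE-bla reporter cells were pre-incubated 5 h at 37 C, then treated with compounds plus human liver microsomes (0.5 mg/mL final) and NADPH (0.5 mg/mL final) for 16 h at 37 C. Beta-lactamase activity was read by LiveBLAzer fluorescence after 2 h at room temperature.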

[5] = p53 small molecule agonists, cell-based qHTS assay with rat liver microsomes (AID 1963578)
How it was run: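 p53RE-bla cells were exposed to compounds together with rat liver microsomes (0.5 mg/mL final) and NADPH (0.5 mg/mL final) for 16 h at 37 C, then read by LiveBLAzer beta-lactamase fluorescence after 2 h at room temperature.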

[6] = p53 small molecule agonists, cell-based qHTS assay with rat liver microsomes: qHTS cell viability counter screen (AID 1963580); further: nearly all actives have a fitted effect of over 45% in size
How it was run: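 Luminescent ATP readout (CellTiter-Glo, 30 min at room temperature) reports viability of p53RE-bla HCT-116 cells after 16 h at 37 C with test compounds under metabolic activation by rat liver microsomes and NADPH at 0.5 mg/mL final each.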

[7] = p53 small molecule agonists, cell-based qHTS assay: qHTS cell viability counter screen (AID 1963581); further: nearly all actives have a fitted effect of over 45% in size
How it was run: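 Viability was counter-screened in parallel with the p53 agonist reporter by measuring intracellular ATP luminescence in the same HCT-116 p53RE-bla wells after 16 h compound treatment at 37 C.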

[8] = target: 5-hydroxytryptamine receptor 2A (Homo sapiens) (UniProt P28223); test: 5-hydroxytryptamine receptor 2A (HTR2A) small molecule antagonists, cell-based qHTS assay (AID 1963586); further: nearly all actives have a fitted effect of over 45% in size
How it was run: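 CHO cells stably expressing human HTR2A were plated for 18 h at 37 C, then loaded with calcium dye for 1 h. Compounds were preincubated 5 min at room temperature before DOI (4 nM solution) was added. Kinetic fluorescence was read for 3 min.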

[9] = target: Muscarinic acetylcholine receptor M1 (Homo sapiens) (UniProt P11229); test: Cholinergic receptor muscarinic 1 (CHRM1) small molecule antagonists, cell-based qHTS assay (AID 1963588); further: nearly all actives have a fitted effect of over 40% in size; further: potency means the concentration at half of the fitted maximal effect
How it was run: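 Compounds were tested at 15 concentrations in three independent runs. Dye-loaded CHRM1-CHO cells were exposed 5 min at room temperature before stimulation by acetylcholine added at 50nM. Intracellular calcium was read kinetically on FDSS for 3 min.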

[10] = target: Muscarinic acetylcholine receptor M1 (Homo sapiens) (UniProt P11229); test: Cholinergic receptor muscarinic 1 (CHRM1) small molecule agonists, cell-based qHTS assay (AID 1963589); further: nearly all actives have a fitted effect of over 35% in size
How it was run: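 Cells were plated and incubated 18 h at 37 C/5% CO2, loaded with calcium dye for 1 h at 37 C, then treated with compounds in DMSO. Fluorescence was recorded kinetically at 1 sec intervals.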

[11] = target: Beta-2 adrenergic receptor (Homo sapiens) (UniProt P07550); test: Adrenergic beta2 receptor (ADRB2) small molecule antagonists, cell-based qHTS assay (AID 1963592); further: nearly all actives have a fitted effect of over 50% in size; further: potency means the concentration at half of the fitted maximal effect
How it was run: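 Assay format: CHO-ADRB2 cells, 18-20hr seeding at 37C/5% CO2, then compound plus 1nM isoproterenol agonist mix for 0.5hr RT. Homogeneous time-resolved fluorescence cAMP detection after 1hr, expressed as 665/615 nm ratio.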

[12] = target: D(2) dopamine receptor (Homo sapiens) (UniProt P14416); test: Dopamine D2 receptor (DRD2) small molecule agonists, cell-based qHTS assay (AID 1963594); further: nearly all actives have a fitted effect of over 35% in size
How it was run: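 HEK293 cells stably expressing DRD2 were cultured 24 h at 37 C, then given Ro20-1724 (0.1 mM final) and compounds for 10 min at room temperature. NKH477 (200nM) was then added for 30 min. cAMP was read by HTRF.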

[13] = p53 small molecule agonists, cell-based qHTS assay with human liver microsomes: qHTS cell viability counter screen (AID 1963579); further: nearly all actives have a fitted effect of over 45% in size
How it was run: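 p53RE-bla cells (4,000/well) were pre-incubated 5 h at 37 C, then given compounds in DMSO plus human liver microsomes (0.5 mg/mL final) and NADPH (0.5 mg/mL final) for 16 h at 37 C. Viability was read by CellTiter-Glo luminescence.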

[14] = p53 small molecule agonists, cell-based qHTS assay (AID 1963582; active means well fitted activation curve with a large enough effect in the signal ratio in the repeat runs, not every such curve was filed as active; the % refers to the signal ratio)
How it was run: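 Cells carrying a p53-responsive bla reporter are treated with test compounds for 16 h at 37 C; beta-lactamase activity is then detected with LiveBLAzer B/G FRET substrate after 2 h at room temperature.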

[15] = target: 5-hydroxytryptamine receptor 2A (Homo sapiens) (UniProt P28223); test: 5-hydroxytryptamine receptor 2A (HTR2A) small molecule agonists, cell-based qHTS assay (AID 1963587); further: nearly all actives have a fitted effect of over 30% in size; further: potency means the concentration at half of the fitted maximal effect
How it was run: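 HTR2A-CHO cells, plated 18 h at 37 C/5% CO2, dye-loaded 1 h at 37 C; compounds in DMSO added by pin tool (agonist mode). Intracellular calcium flux read as kinetic fluorescence on FDSS over 2 min at 1 s intervals.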

[16] = cAMP Responsive Elements (CRE) small molecule antagonists, cell-based qHTS assay (AID 1963591; active means well fitted inhibition curve with a large enough effect in the signal ratio in the repeat runs, not every such curve was filed as active; the % refers to the signal ratio)
How it was run: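 Cells (CRE-bla HEK 293T, DMEM with 10% dialyzed FBS and 25 mM HEPES) are seeded and incubated 18 h. Compounds are added with NKH477 agonist at 0.25 uM final for 3 h, then FRET substrate for 2 h.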

[17] = target: D(2) dopamine receptor (Homo sapiens) (UniProt P14416); test: Dopamine D2 receptor (DRD2) small molecule antagonists, cell-based qHTS assay (AID 1963595; active means well fitted inhibition curve with a large enough effect in the signal ratio in the repeat runs, with a control signal flat; the % refers to the signal ratio)
How it was run: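 HEK293 cells stably expressing DRD2 were preincubated with 0.1 mM Ro20-1724, then with compound for 10 min at room temperature. Cells were stimulated with 200 nM NKH477 plus 12 nM quinpirole for 30 min, and cAMP was read by HTRF.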

[18] = G protein-coupled receptor (GPCR) small molecule agonists, calcium flux assay: HEK293 wild type cell line counter screen (AID 1920065)
How it was run: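 Seed cells, incubate 18 h (37 C, 5% CO2); add calcium dye, 1 h at 37 C; pin-transfer compounds, ATP control or DMSO; read fluorescence 480/540 nm each second for 3 min.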

[19] = cAMP Responsive Elements (CRE) small molecule agonists, cell-based qHTS assay (AID 1963590)
How it was run: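 Cells carrying a CRE-driven beta-lactamase reporter (HEK 293T) are seeded, incubated overnight (18 h), and treated with test compounds for 3 h at 37 C; reporter activity is then detected with a FRET substrate after 2 h at room temperature.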

[20] = target: Beta-2 adrenergic receptor (Homo sapiens) (UniProt P07550); test: Adrenergic beta2 receptor (ADRB2) small molecule agonists, cell-based qHTS assay (AID 1963593);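 further: CHO cells stably overexpressing human ADRB2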
How it was run: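 CHO cells stably over-expressing ADRB2 were plated overnight at 37C, then dosed with compounds plus a stimulation mix containing 100uM IBMX and 25uM Ro-20-1724 for 0.5hr at room temperature. cAMP was measured by HTRF competition, 1hr.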

Gonadotropin-releasing hormone receptor (Homo sapiens), sequence (P30968 whole entry, looked up): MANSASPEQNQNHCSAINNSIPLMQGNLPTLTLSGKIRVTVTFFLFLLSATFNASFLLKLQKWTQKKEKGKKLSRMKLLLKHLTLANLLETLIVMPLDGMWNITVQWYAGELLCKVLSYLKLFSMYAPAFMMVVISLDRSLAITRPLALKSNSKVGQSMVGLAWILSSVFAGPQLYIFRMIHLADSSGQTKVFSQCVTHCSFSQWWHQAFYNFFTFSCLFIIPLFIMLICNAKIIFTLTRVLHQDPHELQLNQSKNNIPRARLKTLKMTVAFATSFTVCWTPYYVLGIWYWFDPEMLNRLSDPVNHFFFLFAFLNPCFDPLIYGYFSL
KiSS-1 receptor (Homo sapiens), sequence (Q969F8 whole entry, looked up): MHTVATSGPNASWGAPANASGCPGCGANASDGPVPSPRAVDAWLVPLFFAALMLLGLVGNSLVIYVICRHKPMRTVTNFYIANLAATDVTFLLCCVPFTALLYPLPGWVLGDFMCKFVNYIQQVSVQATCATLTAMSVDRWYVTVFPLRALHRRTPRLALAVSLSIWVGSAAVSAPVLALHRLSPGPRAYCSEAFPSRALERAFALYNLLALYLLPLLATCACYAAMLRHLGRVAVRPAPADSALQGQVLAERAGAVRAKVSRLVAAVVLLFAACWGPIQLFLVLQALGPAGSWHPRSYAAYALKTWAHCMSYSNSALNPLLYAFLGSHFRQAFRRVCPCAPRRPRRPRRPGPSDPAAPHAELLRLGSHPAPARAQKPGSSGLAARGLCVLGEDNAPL
Beta-2 adrenergic receptor (Homo sapiens), sequence (P07550 whole entry, looked up): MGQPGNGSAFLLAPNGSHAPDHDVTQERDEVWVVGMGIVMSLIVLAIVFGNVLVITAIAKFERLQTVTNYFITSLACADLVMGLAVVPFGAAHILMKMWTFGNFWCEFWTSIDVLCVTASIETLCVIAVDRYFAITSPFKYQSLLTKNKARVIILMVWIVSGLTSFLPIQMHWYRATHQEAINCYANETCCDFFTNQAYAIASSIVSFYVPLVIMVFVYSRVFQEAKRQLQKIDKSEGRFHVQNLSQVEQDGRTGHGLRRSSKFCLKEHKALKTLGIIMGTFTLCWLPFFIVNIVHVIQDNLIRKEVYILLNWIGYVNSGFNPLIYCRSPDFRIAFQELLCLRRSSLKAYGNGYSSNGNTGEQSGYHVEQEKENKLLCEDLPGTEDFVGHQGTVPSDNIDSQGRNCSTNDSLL
5-hydroxytryptamine receptor 2A (Homo sapiens), sequence (P28223 whole entry, looked up): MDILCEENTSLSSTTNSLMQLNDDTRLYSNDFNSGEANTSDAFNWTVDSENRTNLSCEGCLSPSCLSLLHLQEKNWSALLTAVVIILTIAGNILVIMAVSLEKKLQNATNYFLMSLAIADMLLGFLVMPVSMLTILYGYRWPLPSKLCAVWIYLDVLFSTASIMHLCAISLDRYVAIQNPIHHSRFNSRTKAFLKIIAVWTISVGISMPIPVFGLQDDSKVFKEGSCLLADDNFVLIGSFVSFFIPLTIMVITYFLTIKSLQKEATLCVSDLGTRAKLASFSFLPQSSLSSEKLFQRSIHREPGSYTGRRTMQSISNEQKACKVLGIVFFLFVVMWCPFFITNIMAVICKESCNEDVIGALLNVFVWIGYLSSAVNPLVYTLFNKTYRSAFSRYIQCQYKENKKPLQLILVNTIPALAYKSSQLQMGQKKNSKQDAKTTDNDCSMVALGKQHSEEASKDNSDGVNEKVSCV
Muscarinic acetylcholine receptor M1 (Homo sapiens), sequence (P11229 whole entry, looked up): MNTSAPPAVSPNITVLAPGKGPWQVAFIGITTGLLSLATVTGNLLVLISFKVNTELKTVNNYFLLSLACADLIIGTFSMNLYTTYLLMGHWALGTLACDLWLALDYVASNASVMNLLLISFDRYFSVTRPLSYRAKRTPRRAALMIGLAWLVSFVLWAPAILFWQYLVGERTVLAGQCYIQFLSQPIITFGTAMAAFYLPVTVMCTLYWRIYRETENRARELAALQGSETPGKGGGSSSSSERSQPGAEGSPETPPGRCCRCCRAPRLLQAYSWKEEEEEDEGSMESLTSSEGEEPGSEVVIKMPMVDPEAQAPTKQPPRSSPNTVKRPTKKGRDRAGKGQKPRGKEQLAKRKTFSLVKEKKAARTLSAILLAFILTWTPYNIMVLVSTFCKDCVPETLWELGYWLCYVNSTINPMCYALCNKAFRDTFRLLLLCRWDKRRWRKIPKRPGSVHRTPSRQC
D(2) dopamine receptor (Homo sapiens), sequence (P14416 whole entry, looked up): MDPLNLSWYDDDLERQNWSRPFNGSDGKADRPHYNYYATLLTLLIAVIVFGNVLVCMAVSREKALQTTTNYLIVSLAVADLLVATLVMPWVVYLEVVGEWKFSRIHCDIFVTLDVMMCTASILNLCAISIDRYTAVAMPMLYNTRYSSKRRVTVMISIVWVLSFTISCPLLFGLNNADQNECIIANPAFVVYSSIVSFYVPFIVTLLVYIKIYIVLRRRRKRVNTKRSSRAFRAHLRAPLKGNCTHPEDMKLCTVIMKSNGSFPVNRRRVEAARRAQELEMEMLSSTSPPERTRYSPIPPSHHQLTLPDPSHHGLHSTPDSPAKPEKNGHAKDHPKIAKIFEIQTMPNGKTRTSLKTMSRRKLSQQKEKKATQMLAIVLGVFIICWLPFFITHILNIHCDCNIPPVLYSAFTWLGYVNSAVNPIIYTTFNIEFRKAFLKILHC

Compound | Potency [1] | Potency [2] | outcome [3] | Potency [4] | Potency [5] | Potency [6] | Potency [7] | Potency [8] | Potency [9] | Potency [10] | Potency [11] | Potency [12] | Potency [13] | Potency [14] | Potency [15] | Potency [16] | Potency [17] | outcome [18] | Potency [19] | Potency [20]
CCOC(=O)N1CCC(n2c(=O)[nH]c3cc(Cl)ccc32)CC1 | inactive | inactive | inactive | inactive | inactive | inactive | inactive | inactive | inactive | inactive | inactive | inactive |  |  |  |  |  |  |  | 
COCCC(=O)OC | inactive | inactive | inactive | inactive | inactive |  | inactive | inactive | inactive | inactive | inactive | inactive | inactive | inactive | inactive | inactive | inactive |  |  | 
CCN(CCCCOC(=O)c1ccc(OC)c(OC)c1)C(C)Cc1ccc(OC)cc1 (stereo not given) | inactive |  | inactive | inactive | inactive | inactive | inactive |  | 0.163 µM (active) | inactive | 13.3 µM (active) | inactive | inactive | inactive | 12 µM (active) |  | inactive | inactive | inactive | 
Cc1c[nH]c2ccccc12 | inactive | inactive | inactive |  | inactive | inactive | inactive | inactive |  | inactive | inactive |  |  | inactive | inactive | inactive | inactive |  | inactive | inactive
CCc1cccc(C)c1 | inactive | inactive | inactive |  | inactive | inactive | inactive | inactive | inactive | inactive | inactive | inactive | inactive | inactive | inactive | inactive | inactive | inactive |  | 
CN(C)CCc1c[nH]c2ccc(C[C@H]3COC(=O)N3)cc12 | inactive |  |  | inactive | inactive |  | inactive |  | inactive |  |  | inactive |  | inactive | 8.49 µM (active) | inactive | inactive | inactive | inactive | inactive
CC(C)SCc1ccco1 | inactive | inactive | inactive |  | inactive | inactive | inactive | inactive | inactive | inactive | inactive | inactive | inactive |  | inactive |  | inactive | inactive | inactive | 
